Assay outcomes as filed in PubChem BioAssay.
DT40 TDP1 CPT – DT40-hTDP1 cell growth loss with CPT; AID 686979; Potency, µM (doses to about 46.2 µM), for inactives: top-dose activity change, negative = growth inhibition, actives largely listed as inhibitors; hit rate 12% among 420,000; chicken DT40 Tdp1-/-;hTDP1 cells + 20 nM CPT, ATP luminescence, 48 h; further: potency means the concentration at half of the fitted maximal effect; nearly all actives have a fitted effect of over 55% in size
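Cell growth measured by CellTiter-Glo luminescence after a minimum 48 h, 37 C compound exposure with 20 nM CPT in Tdp1-knockout DT40 cells stably expressing hTDP1, seeded 400/well; qHTS titration format.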
DT40 TDP1 no CPT – qHTS for Inhibitors of human tyrosyl-DNA phosphodiesterase 1 (TDP1): qHTS in cells in absence of CPT; DT40 Tdp1-/- hTDP1 cells, no CPT, ATP luminescence, 48 h; Potency, µM (top dose mostly 46.2 µM), for inactives: top-dose activity change, negative = growth inhibition, hits mostly inhibitors; hit rate 15% among 420,000; AID 686978, 2013; further: potency means the concentration at half of the fitted maximal effect; nearly all actives have a fitted effect of over 55% in size
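Growth of hTDP1-complemented DT40 Tdp1-knockout cells is measured by ATP luminescence after at least 48 hr compound exposure at 37 °C, with DMSO substituting for the 20 nM CPT used in the parallel screen.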
IL-1B inflam inh – inflammasome signaling inhibition, IL-1 beta readout. activity change, % at 57.5 µM. hit rate 4.7% among 360,000. THP-1 LPS/ATP IL-1B secretion, AlphaLISA, 16 h; active compounds read low; in the data active means activity change below about -50%; inconclusive means mostly about -30% to -49%
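THP-1 cells pretreated 1 hr with compounds (up to 57.5 uM final), then stimulated with LPS (250 ng/mL final) plus ATP (1.25 mM final); secreted IL-1B measured by AlphaLISA after 16 hr, decreased signal indicating inhibition.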
LDHA block – inhibitors of human lactate dehydrogenase A; purified LDHA, NADH/diaphorase-resazurin fluorescence; active compounds read low; activity change, % (values are at about 110 or 230 µM); hit rate 0.15% among 480,000; AID 1347041; in the data active means activity change below about -30%; inconclusive means mostly about -25% to -30%;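 further: plate controls were DMSO wells for no effect and wells without enzyme for full effect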
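Remaining NADH was detected by diaphorase (0.133 mg/mL) converting 37 µM resazurin to fluorescent resorufin, read at 0 and 20 minutes. The preceding 5-minute room-temperature reaction used 2 nM LDHA, 0.2 mM sodium pyruvate and 0.06 mM NADH at pH 7.4.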
VP16 counter – Gal4-VP16 reporter inhibition counter-screen; Drosophila S2 Gal4-VP16 UAS-luciferase, luminescence, 20 h; Potency, µM (titrated, usually from 53.6 µM), for inactives: at the highest dose activity, negative = inhibition, actives largely listed as inhibitors; hit rate 3.5% among 310,000; AID 2546;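 further: Gal4-VP16 expression switched on by copper sulfate through the metallothionein promoter; potency means the concentration at half of the fitted maximal effect; nearly all actives have a fitted effect of over 50% in size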
RORg inh – ROR gamma (mouse) transcription inhibition; Potency, µM (titrated, usually from 53.6 µM), without a hit: at the highest dose activity change, negative = inhibition, actives largely listed as inhibitors; P51450; hit rate 5.4% among 310,000; Drosophila S2 Gal4-RORgamma UAS-luciferase reporter, 20 h; further: potency means the concentration at half of the fitted maximal effect; nearly all actives have a fitted effect of over 60% in size
Target sequence (P51450 whole entry, looked up, the tested form may be a part): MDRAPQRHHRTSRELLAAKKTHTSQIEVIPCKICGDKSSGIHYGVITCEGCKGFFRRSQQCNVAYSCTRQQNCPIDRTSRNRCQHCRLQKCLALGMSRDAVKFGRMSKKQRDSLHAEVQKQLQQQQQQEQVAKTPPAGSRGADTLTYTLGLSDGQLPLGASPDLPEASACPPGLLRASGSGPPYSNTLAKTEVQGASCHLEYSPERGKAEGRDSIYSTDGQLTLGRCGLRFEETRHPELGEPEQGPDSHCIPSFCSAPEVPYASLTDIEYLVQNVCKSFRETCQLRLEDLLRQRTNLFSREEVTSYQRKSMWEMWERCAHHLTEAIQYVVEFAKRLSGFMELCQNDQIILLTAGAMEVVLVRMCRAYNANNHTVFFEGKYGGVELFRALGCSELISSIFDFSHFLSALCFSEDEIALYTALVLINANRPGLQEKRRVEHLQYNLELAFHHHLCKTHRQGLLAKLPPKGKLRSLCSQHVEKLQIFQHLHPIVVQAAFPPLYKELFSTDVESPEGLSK
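A Gal4/UAS one-hybrid system in insect cells: metallothionein-promoter Gal4–ROR gamma fusion plus Photinus luciferase reporter. Copper sulfate 700 uM final, 20 hr ambient incubation, luminescent detection after 10 min with reagent.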
* = called active by the depositor; ? = inconclusive; . = not tested or not shown; ! = not active in a repeat; [ ] = remark or other dose. Most compounds without a hit are left out; they make up all but 18% or so of the library. Unless noted, the call rests on the fitted dose curve; in most records, active means well fitted curve in the direction sought with a large enough effect; inconclusive means small, poorly fitted or top-dose-only effect, or another doubt; inactive means no such curve, though single readings can be large; an effect the other way counts as inactive or inconclusive. Unless noted, on the % scale 0 is the no-effect control and ±100 the full control effect.

SMILES	DT40 TDP1 CPT	DT40 TDP1 no CPT	IL-1B inflam inh	LDHA block	VP16 counter	RORg inh
CC(C)Oc1ccc(C(=O)N2CCN(Cc3nc(N)c4ccccc4n3)CC2)cc1	.	.	.	-6	.	.
CCCc1cc(NC(=O)COC(=O)c2ccc(O)cc2O)n(-c2ccccc2)n1	?	?	27	-1	.	.
CN(CCO)S(=O)(=O)c1ccc2c(c1)C(=NNC(N)=O)c1cc(S(=O)(=O)N(C)CCO)ccc1-2	2%	10%	0	-12	-3%	0%
Cc1ccc(-c2cc(C(=O)NCC(=O)N(C)C)c3ccccc3n2)cc1	.	.	.	2	.	.
Cc1ccc(-n2c(SCc3nc(-c4ccccc4C)no3)nnc2-c2ccncc2)cc1C	23µM*	21µM*	.	1	.	.
O=C(Nc1ccc(F)cc1)c1cc(-c2ccccn2)nc2c(Cl)cccc12	?	0%	0	1	-24%	13µM*
O=C(Nc1ccc(N2CCOCC2)c(S(=O)(=O)Nc2ccc(Cl)cc2)c1)c1cnccn1	16µM*	18µM*	-17	0	-1%	?
COc1ccccc1CC(=O)Nc1cc2oc3ccccc3c2cc1OC	26µM*	16µM*	-22	-10	-20%	-3%
O=C(/C(C=Nc1ccccc1F)=C(/O)c1ccco1)C(F)(F)F	.	.	.	5	.	.
COc1ccc(NC(=O)c2cc(C)nc3ccccc23)cc1S(=O)(=O)N1CCOCC1	0%	3%	-17	-7	.	.
CCOC(=O)C(=CNc1ccc2c(c1)CCN2C(C)=O)C(=O)OCC	21µM*	7.3µM*	-9	-6	7%	-4%
COc1ccc(C(=O)Nc2ccc3sc(NC(=O)C(C)C)nc3c2)cc1OC	.	.	.	-3	.	.
Cc1cc(C)cc(N2CC(c3nc(-c4ccccc4)no3)CC2=O)c1 (stereo unspecified)	.	.	.	10	.	.
COc1ccc(N(CC(=O)N2CCc3ccccc3C2)S(=O)(=O)c2ccc(C)cc2)cc1Cl	?	16µM*	.	-1	.	.
CNC(=O)NCCC1CCN(C(=O)Nc2cccc(Cl)c2)CC1	.	.	.	0	.	.
O=C1C2CCCN2C(=S)N1c1cc(Cl)ccc1Cl (stereo unspecified)	-10%	2%	-66*	-3	.	.
Cc1ccc2nc(-c3cccnc3)cc(C(=O)Nc3cccc(C)n3)c2c1	.	.	.	-3	.	.
Cc1cccc2sc(N(CCCN(C)C)C(=O)c3ccc(Cl)s3)nc12	23µM*!	?	-62*	-15	?	?
COc1ccc(C2=NOC(Cn3nc(C(=O)NCc4ccc(OC(F)(F)F)cc4)cc3-c3ccccc3)C2)cc1 (stereo unspecified)	?	?	?	-5	.	.
COc1cc(CN2CCN(Cc3cn(C)c4ccccc34)CC2CCO)cc(OC)c1 (stereo unspecified)	?	?	?	-2	-7%	-12%
Cc1cc(C)nc(-n2nc(C)c3c2N(Cc2ccccc2F)C(=O)CC3c2ccc(Cl)cc2)n1 (stereo unspecified)	23µM*	23µM*	.	4	.	.
COc1ccc(/C=C/c2ccc3cccc(O)c3n2)c(OC)c1OC	9.2µM*	10µM*	-91*	7	?	3.2µM*
CCCCCn1nc(C(=O)Nc2ccccc2F)c2ccccc2c1=O	.	.	.	0	.	.
Cc1ccc(C2CC2c2n[nH]c(=S)n2-c2cccc(C)c2)cc1 (stereo unspecified)	?	16µM*	38	-3	6.3µM*	3.2µM*
O=C(CN1CCN(CC(=O)Nc2ccccc2C(=O)c2ccccc2)CC1)Nc1ccc(F)cc1	.	.	.	-32*	.	.
SMILES	DT40 TDP1 CPT	DT40 TDP1 no CPT	IL-1B inflam inh	LDHA block	VP16 counter	RORg inh
O=C(NC(c1ccco1)c1cc(Cl)c2cccnc2c1O)c1ccc(Cl)cc1 (stereo unspecified)	.	.	.	-7	.	.
O=C(NCCc1c[nH]c2ccccc12)c1ccc(Cl)cc1F	.	.	.	16	.	.
CCOC(=O)N1CCN(c2c(N3CC=C(c4ccccc4)CC3)c(=O)c2=O)CC1	21µM*	16µM*	-4	-2	4%	5%
O=[N+]([O-])c1cccc(/C=C/c2ccccn2)c1	-1%	7%	-30	-7	27%	?
S=C(NC1CCCC1)N1CCN(C/C=C/c2ccccc2)CC1	?	21µM*	-66*	-9	?	?
Cn1c(CCN2CCN(c3ccccn3)CC2)nc2cc(NS(=O)(=O)c3ccccc3)ccc21	?	13µM*	-4	-7	-2%	22%
CC(C)CCNC(=O)c1ccc2c(c1)NC(=O)C(CS(=O)(=O)Cc1cccc(Br)c1)N2 (stereo unspecified)	-27%	?	.	6	.	.
CCCSc1nc2c(c(=O)[nH]c(=O)n2C)n1CCOCC	.	.	.	-1	.	.
CCc1ccccc1NC(=O)CCCSc1nc(-c2ccco2)cc(C(F)(F)F)n1	-9%	-22%	.	-13	.	.
O=c1[nH]c2cc3c(cc2cc1C(c1nnnn1CC1CCCO1)N1CCCCCC1)OCCO3 (stereo unspecified)	?	15µM*	-4	14	7%	15%
CC1CN=C2C(C(=O)Nc3ccccc3)=C(O)CC(c3ccccc3)N21 (stereo unspecified)	?	23µM*	-5	-3	-3%	?
c1ccc(N/N=C(\Cc2ncc[nH]2)c2ccccc2)cc1	14%	-1%	-2	1	-9%	?
Cn1c(=O)c2c(nc(N3CCCCC3)n2CC(=O)C23CC4CC(CC(C4)C2)C3)n(C)c1=O	.	.	.	-3	.	.
CCN(CC)c1ccc2cc(C(=O)Nc3cccnc3N3CCOCC3)c(=O)oc2c1	.	.	.	.	-8%	1%
O=[N+]([O-])c1cccc(-c2cc(-c3cc(Br)ccc3O)[nH]n2)c1	?	21µM*	-89*	-13	11µM*	7.1µM*
CCOc1ccc(Cl)cc1-c1cc(C(=O)Nc2ccc(OC)cc2OC)[nH]n1	?	18µM*	-1	-7	.	.
CNC(=S)NNC(=O)c1ccc(Cl)c(Cl)c1	.	.	.	-8	.	.
COC(=O)c1sccc1NC(=S)N1CCN(c2cccc(C)c2C)CC1	18µM*	23µM*	19	0	24%	-18%
